The values below come from PubChem BioAssay AID485281 (National Center for Advancing Translational Sciences (NCATS), 2010).

About 260 (0.074%) of roughly 350,000 compounds were called active. Not shown: some 8% with an inconclusive outcome. This is one part of a sample in which actives are shown more often than they occur. Calls follow the shape of the dose curve; as a rule, active = well fitted inhibition curve with a large enough effect; inconclusive = small, poorly fitted or top-dose-only effect; inactive = no such curve, though single readings can be large or run the other way.
% is scaled to controls: 0 for no effect and ±100 for the full control effect; potency is read from the fitted curve at half-maximal effect.

Sequence of Ferritin light chain (Equus caballus) (P02791 2-175 limits assumed): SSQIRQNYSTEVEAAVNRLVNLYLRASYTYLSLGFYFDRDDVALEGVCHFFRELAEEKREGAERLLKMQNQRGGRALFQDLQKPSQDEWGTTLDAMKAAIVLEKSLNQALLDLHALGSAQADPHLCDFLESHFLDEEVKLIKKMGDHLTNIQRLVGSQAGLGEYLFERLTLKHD

This assay deals with Ferritin light chain (Equus caballus) (UniProt P02791). The assay is described as follows: qHTS Assay for Identification of Novel General Anesthetics. Also: nearly all actives have a fitted effect of over 20% in size. Particulars: apoferritin/1-aminoanthracene competitive binding, fluorescence; series mostly up to 77.5 µM; activity change, negative = displacement: at the top concentration. The source says:
Source: NIH Chemical Genomics Center [NCGC]
Assay Submitter: Roderic Eckenhoff, University of Pennsylvania
Screening Center PI: Christopher P. Austin, NIH
Probe Development: NIH Chemical Genomics Center [NCGC]
Anesthetic development has remained a largely empirical process. There are growing concerns about the cognitive effects of known general anesthetics and acceleration of the onset of neurodegenerative disease. The compounds' toxicity and multiple specific binding targets in the mammalian brain [4] has made them less attractive as drug leads. In this assay, a GABAergic mimetic model system, apoferritin and a profluorescent 1-aminoanthracene ligand (1-AMA), was used to construct a competitive binding assay for identification of novel general anesthetics. The assay was validated for 1-AMA using other known anesthetics, such as isoflurane (CID:3763) and propofol (CID: 4943), [6].
[1] S.L. Bianchi, T. Tran, C. Liu, S. Lin, Y. Li, J.M. Keller, R.G. Eckenhoff, and M.F. Eckenhoff, Brain and behavior changes in 12-month-old Tg2576 and nontransgenic mice exposed to anesthetics. Neurobiol Aging 29 (2008) 1002-10.
[2] Z. Xie, Y. Dong, U. Maeda, R.D. Moir, W. Xia, D.J. Culley, G. Crosby, and R.E. Tanzi, The inhalation anesthetic isoflurane induces a vicious cycle of apoptosis and amyloid beta-protein accumulation. J Neurosci 27 (2007) 1247-54.
[3] P. Honegger, and J.M. Matthieu, Selective toxicity of the general anesthetic propofol for GABAergic neurons in rat brain cell cultures.
[4] M.F. Eckenhoff, K. Chan, and R.G. Eckenhoff, Multiple specific binding targets for inhaled anesthetics in the mammalian brain. J Pharmacol Exp Ther 300 (2002) 172-9.
[5] C.A. Butts, J. Xi, G. Brannigan, A.A. Saad, S.P. Venkatachalan, R.A. Pearce, M.L. Klein, R.G. Eckenhoff, and I.J. Dmochowski, Identification of a fluorescent general anesthetic, 1-aminoanthracene. Proc Natl Acad Sci U S A 106 (2009) 6501-6.
[6] W.A. Lea, J. Xi, A. Jadhav, L. Lu, C.P. Austin, A. Simeonov, and R.G. Eckenhoff, A high-throughput approach for identification of novel general anesthetics. PLoS One 4 (2009) e7150.
Three uL of reagents (free 1-AMA (50% saturated solution of 1-aminoanthracene
in PBS) in columns 3, 4 as negative control and 1-AMA/apoferritin mixture (10 uM horse-spleen apoferritin in 50% saturated 1-aminoanthracene in PBS) in columns 1, 2, 5-48) was dispensed into 1536-well Greiner black assay plates. Compounds (23 nL) were transferred via Kalypsys pintool equipped with 1,536-pin array (10 nL slotted pins, V&P Scientific, San Diego, CA). Titration of the positive control, propofol, were delivered via pin transfer from separate control plates to the 2nd column of each assay plate. The starting concentration of the control, dissolved in DMSO, was at 160 mM, followed by two-fold dilution points in duplicate, for a total of 16 concentrations. The plates were incubated for 10 min at room temperature, and then read on an EnVision HTS multilabel reader (Perkin-Elmer, Waltham, MA) (end point read, 3 min/plate) using Fura2 BFP excitation filter (380 nm, bandwidth 10 nm) and fluorescein emission filter (535 nm, bandwidth 25 nm) set. A LANCE/DELFIA dichroic mirror with a cutoff wavelength at 400 nm was used to maximize signal accuracy and strength. Vehicle-only plates, with DMSO being pin-transferred to the entire column 5-48 compound area, were inserted uniformly at the beginning and the end of each library in order to monitor for and record any shifts in the background. Activity was computed as the normalized fluorescence response relative to free 1-AMA and 1-AMA/apoferritin complex values. Concentration-effect relationships were derived by using curve fitting algorithms developed in-house (http://ncgc.nih.gov/pub/openhts/). A four parameter Hill equation was fitted to the concentration-response data by minimizing the residual error between the modeled and observed responses.
Consider `COC(=O)CSc1ccc2nnc(CCNS(=O)(=O)c3ccc(C)cc3)n2n1`, for which the Potency entry was “inactive”.
In the case of `NC(=O)Nc1ccccc1C(=O)NCCc1ccccc1`, the “activity change, negative = displacement” value was 6.37% (inactive).
For the compound `CCOc1ccc(-c2cc(C)n3nc(C(=O)Nc4ccc(C)c(C)c4)cc3n2)cc1`, the “activity change, negative = displacement” value is -1.85% (inactive).
Same read-out and setting: under `CC(C)c1ccc(OCC(=O)N(Cc2ccc(N(C)C)cc2)C2CCS(=O)(=O)C2)cc1` (stereo not given) stands 0.697% (inactive).
With `CCC(=O)N1CCc2cc(S(=O)(=O)NC(C(=O)NCCc3ccc(C)cc3)C(C)C)ccc21` (stereo not given), the “activity change, negative = displacement” value was -8.37% (inactive).
`O=c1cc(-c2ccccc2)n2c(SCc3ccccc3)nnc2[nH]1`: the “activity change, negative = displacement” value is 44% (inactive).
Regarding `CC(C)c1ccc(NC(=O)C2CCN(c3nc(-c4ccc(C(C)C)cc4)no3)CC2)cc1`, the “activity change, negative = displacement” value was 40.1% (inactive).
As to `Nc1nc(SC23CC4CC(CC(C4)C2)C3)ns1`, the “activity change, negative = displacement” value was -7.75% (inactive).
For the compound `COc1ccc(NC(=O)CCN2CCN(CCO)CC2)cc1`, the “activity change, negative = displacement” value was -5.78% (inactive).
Still for that read-out and setting: under `O=C(CC1C(=O)NCCN1Cc1ccc(-c2ccccc2)cc1)NCC1CCOCC1` (stereo not given) stands -9.06% (inactive).
For `COc1ccccc1CNC(=O)CCn1c(=O)c2ccccc2n(CC(=O)Nc2cccc(Cl)c2)c1=O`, the “activity change, negative = displacement” value was -10.4% (inactive).
Same read-out and setting: the figure for `COc1ccc(CNC(=O)CSCc2nc(-c3ccccc3F)oc2C)cc1` is -12.4% (inactive); for `CCOCCCn1c(SCC(=O)Nc2ccc(CC)cc2)nc2ccccc2c1=O` it is -9.21% (inactive).
For the compound `Cc1ccc2nc(CN3CCN(S(=O)(=O)c4ccc(C)c(C)c4)CC3)oc2c1`, the “activity change, negative = displacement” value was -10.2% (inactive).
Still for that read-out and setting: the figure for `COc1ccccc1N1CCN(CCCNC(=O)c2cnn(-c3ccccc3Cl)c2C2CCN(C(=O)OC(C)(C)C)CC2)CC1` is -12.6% (inactive).
Same read-out and setting: under `CCc1ccccc1OCCSc1nc(-c2cccs2)nc2cc(=O)[nH]n12` stands -9.64% (inactive); under `Cc1ccc(-c2nnc(SCC(=O)NCc3ccccc3)nc2-c2ccc(C)cc2)cc1`, -7.43% (inactive); under `CCc1ccc(NC(=O)c2cc3c(=O)n(Cc4cccnc4)ccc3nc2C)cc1`, -2.71% (inactive).
With `CCOC(=O)CN1C(C(=O)c2ccccc2)=C(OC(=O)C(C)(C)C)c2ccccc2S1(=O)=O`, the “activity change, negative = displacement” value is -5.44% (inactive).
On to `c1cnc(NC2C3CC4CC(C3)CC2C4)nc1` (stereo not given), for which the Potency was 5.62 µM (active).
Consider `O=C(NCc1ccc(F)cc1)c1ccc(Cn2c(SCc3ccc(F)cc3)nc3cccnc32)cc1`, for which the “activity change, negative = displacement” value is -5.12% (inactive).
In the case of `COc1ccc(-n2ccnc(NCCc3ccc(Cl)cc3)c2=O)cc1OC`, the “activity change, negative = displacement” value is -7.82% (inactive).
In the case of `CCN(CCCNC(=O)c1ccc(Sc2ccc(C)cc2)c(NC(C)=O)c1)c1cccc(C)c1`, the “activity change, negative = displacement” value is 8.6% (inactive).
In the case of `O=C(NCCCN1CCN(c2cccc(Cl)c2)CC1)c1nnc(Cc2ccc(F)cc2Cl)o1`, the “activity change, negative = displacement” value is -1.63% (inactive).
Same read-out and setting: under `Cc1ccc(C)c(NC(=O)CSC2=Nc3ccccc3N=C(c3ccc(F)cc3)C2)c1` stands -1.36% (inactive); under `Cc1c(Cl)cccc1NC(=O)Cn1cc(C(=O)c2cccs2)c2ccccc21`, -3.85% (inactive); under `Cc1cc(=O)n(CC(=O)Nc2cccc([N+](=O)[O-])c2)c(-n2nc(C)cc2C)n1`, -3.5% (inactive).
On the same count and under the same terms, the figure for `O=C(CCc1nc(CN2CCN(S(=O)(=O)c3ccc(Br)cc3)CC2)no1)N1CCCCC1` is -9.1% (inactive); for `COc1cc2c(cc1OC)C(COc1ccc(F)cc1)N(C(=O)c1ccccc1F)CC2` (stereo not given) it is -10% (inactive); for `CCCCc1nn2c(=O)cc(COC(=O)c3ccc(NC(=O)c4ccccc4C)cc3)nc2s1` it is -0.216% (inactive).
The same measure, in the same setting: the figure for `CCOc1ccc(NC(=O)c2c(NC(=O)Cc3ccccc3)sc3c2CCCCC3)cc1` is -5.25% (inactive); for `COc1cc2nc(SCc3ccc(F)cc3)n3nc(CCn4c(C)nc5ccccc54)nc3c2cc1OC` it is 26.5% (inactive); for `COc1ccc(CCNC(=O)c2ccc3c(c2)nc(C)n3-c2ccc(Br)cc2)cc1OC` it is -10.5% (inactive).
With `Cc1ccc2oc3c(c(=O)c2c1)C(c1ccc([N+](=O)[O-])cc1)N(CCCN1CCOCC1)C3=O` (stereo not given), the “activity change, negative = displacement” value was 2.9% (inactive).
As for `O=[N+]([O-])c1ccccc1NCc1ccc(Cl)cc1`, the Potency is 8.91 µM (active).
For `Cc1nc2nc(NCc3cccc(Br)c3)[nH]n2c(=O)c1Cc1ccccc1`, the “activity change, negative = displacement” value is -2.1% (inactive).
In the case of `COc1ccc(C)cc1NC(=O)COCc1cc(-c2cccs2)on1`, the “activity change, negative = displacement” value was 3.35% (inactive).
Take `COc1ccc(N(CC(=O)NCCc2ccc(Cl)cc2)S(=O)(=O)c2c(C)nn(C)c2C)cc1`: the “activity change, negative = displacement” value was -5.18% (inactive).
Still for that read-out and setting: under `CCOC(=O)c1ccc(CN(Cc2ccccc2)S(=O)(=O)c2ccc(Cl)cc2)cc1` stands 52.1% (inactive).
On the same count and under the same terms, under `Cc1ccc2nc(-c3ccc(C)c(NC(=O)Cc4ccccc4)c3)oc2c1` stands -0.615% (inactive); under `CC(=O)c1ccc(NC(=O)CSc2c(C(C)C)cnc3c2c(=O)n(C)c(=O)n3C)cc1`, -11.9% (inactive).
`CCCn1c2ccccc2c2cnn(CC(=O)N(C)c3ccccc3CC)c(=O)c21`: the “activity change, negative = displacement” value is 90.4% (inactive).
Take `COc1ccc(-c2nc3nc(C)cc(C)n3c2Nc2c(C)cccc2C)cc1`: the “activity change, negative = displacement” value was 275% (inactive).
On the same count and under the same terms, the figure for `O=C(Nc1ccccc1F)C(c1ccccc1)N1Cc2ccccc2C1=O` (stereo not given) is -7.39% (inactive).
On the same count and under the same terms, the figure for `CCn1c(C)c(C)c2cc(C(=O)NCCc3cc(OC)ccc3OC)ccc21` is -2.71% (inactive).
For `CCc1ccc(NC(=O)c2sc3nc4c(cc3c2N)CN(CC)CC4)cc1`, the “activity change, negative = displacement” value was -8.24% (inactive).
With `O=C(Cn1cc(SCc2cccc(Cl)c2)c2ccccc21)N1CCCCC1`, the “activity change, negative = displacement” value was 38.8% (inactive).
With `CCOc1ccc(CN2CCNC(=O)C2CC(=O)NCCCC2CCCC2)cc1` (stereo not given), the Potency was 31.6 µM (active).
On to `COc1ccc(N2CCN(c3nc(-c4ccccc4F)nc4ccccc34)CC2)cc1`, for which the “activity change, negative = displacement” value is 2.92% (inactive).
Consider `Nc1ccc(C(=O)OCC(=O)NC2CCS(=O)(=O)C2)cc1[N+](=O)[O-]` (stereo not given), for which the “activity change, negative = displacement” value is -8.39% (inactive).
